Source: PubChem BioAssay (several laboratories)
UBC13 polyUb – blocks human UBC13 polyubiquitin chain formation; P61088; inhibition, % at 20 µM; hit rate 0.47% among 330,000; TR-FRET; in the data active = inhibition above about 45%, passing the limit was not always enough
Target sequence (P61088 whole entry, looked up): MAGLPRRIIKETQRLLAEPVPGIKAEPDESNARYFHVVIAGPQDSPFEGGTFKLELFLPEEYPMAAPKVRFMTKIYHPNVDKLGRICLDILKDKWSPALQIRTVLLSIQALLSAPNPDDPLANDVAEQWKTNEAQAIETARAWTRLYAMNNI
dFosB act-1 – enhances mouse delta FosB homodimer DNA binding | P13346 | purified delta FosB, TAMRA-CDK5 oligo fluorescence polarization; percent of positive-control signal above neutral wells | activation, % at 25 µM | hit rate 0.99% among 340,000;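 active = mean activation above about 17%, with every replicate also reaching it, limit read from the data, passing the limit was not always enough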
Target sequence (P13346 whole entry, looked up): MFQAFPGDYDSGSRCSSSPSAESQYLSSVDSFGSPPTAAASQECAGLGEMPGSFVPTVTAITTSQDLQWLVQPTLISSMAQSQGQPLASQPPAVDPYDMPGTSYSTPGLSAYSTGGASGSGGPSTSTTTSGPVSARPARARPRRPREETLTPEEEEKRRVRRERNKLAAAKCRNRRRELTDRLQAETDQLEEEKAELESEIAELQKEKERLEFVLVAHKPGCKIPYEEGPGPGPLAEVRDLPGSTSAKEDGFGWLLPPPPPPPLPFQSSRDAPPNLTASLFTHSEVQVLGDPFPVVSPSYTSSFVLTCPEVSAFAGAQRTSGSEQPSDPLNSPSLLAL
NALP1 yeast inh – blocks the NALP1 inflammasome reconstituted in yeast; S. cerevisiae NALP1/ASC/caspase-1 growth, X-gal OD620, 72 h; inhibition, % at 10 µM; hit rate 0.61% among 280,000; in the data active = inhibition mostly above about 24%, no sharp cut-off; inactive = mostly below about 32%
Yeast superoxide – lowers age-related superoxide in aged yeast cells | S. cerevisiae aged cells, superoxide DHE fluorescence; stronger effect = lower value | superoxide response (% of plate mean), % at 10 µM | hit rate 0.18% among 330,000 | AID 2690;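 active = superoxide response under a set limit, about three screen SD below normal, cut at about 65% in these data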;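 note: yeast aged for seven days with compound at 30 °C before DHE staining; 100% = average MFI of all compound-treated wells on the plate with controls excluded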
GRIN3A LBD mod – NR3A (human) ligand-binding domain modulation; hit rate 2.5% among 340,000; Tm shift relative to glycine control, % at 25 µM; AID 1259313; NR3A LBD differential scanning fluorimetry, Tm shift; 0% = protein alone, 100% = glycine-bound protein;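 active = melting temperature shift of at least 10% of the positive control shift, at one fixed dose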
dFosB act-2 – delta FosB (mouse) homodimer activation; AID 588690; 2,400 tested, under 10 active; purified delta FosB, TAMRA-CDK5 oligo fluorescence polarization; normalised: neutral wells 0, positive control 100; shares compounds with dFosB act-1; activation, % at 24.9 µM;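 active = highest replicate activation at or above 34% and every replicate reaching that threshold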;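 note: higher polarization means more probe DNA bound by delta FosB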
Numbers without * were called inactive; ? = inconclusive; . = no result shown. This is a sample that favours compounds with a hit; in the whole collection about 4.3% have one here.

SMILES	UBC13 polyUb	dFosB act-1	NALP1 yeast inh	Yeast superoxide	GRIN3A LBD mod	dFosB act-2
COC(=O)c1ccccc1NC(=O)CN1CCCCCC1	-10	6	25	98	1	.
CC1(c2ccc(OC(F)F)cc2)NC(=O)N(CC(=O)Nc2cccc(F)c2)C1=O (configuration not stated)	1	-13	12	96	-2	.
COC(=O)c1ccc2c(=O)n(Cc3ccc(C(=O)NCCCN4CCOCC4)cc3)c(=S)[nH]c2c1	15	29*	19	117	-2	5
CC(=O)c1ccc(NC(=O)c2ccc(NC(=O)c3ccco3)cc2)cc1	-4	93*	9	95	13*	2
Cc1cc(-c2nc3ncccc3o2)ccc1NC(=S)NC(=O)c1ccco1	13	25*	5	97	-1	0
NCCCC[C@H]1CN=C(N)N1CCCCC1CCCCC1	23	-15	.	93	-1	.
CC(=O)c1ccc(C(=O)Nc2ccc3c(c2)C(=O)NC3=O)cc1	19	32*	18	101	-1	0
C/C(=N\NC(=O)c1ccccc1O)c1ccc(NC(=O)Cc2ccccc2)cc1	-10	7	9	108	-7	.
Cc1cc(O)c(-c2cc(C(=O)Nc3ccc(S(=O)(=O)N4CCOCC4)cc3)[nH]n2)cc1C	-3	25*	27	103	32*	2
Cc1ccc(-c2c(C(=O)N/N=C/c3cccc(Cl)c3)nnn2-c2nonc2N)cc1	-1	47*	30	99	15*	6
O=C(Nc1ccc2oc(=O)ccc2c1)c1ccc(-c2cccc(Cl)c2)o1	-11	99*	.	94	29*	4
Cc1ccc(C)c(N2CCN(C(=O)Cn3c(=O)oc4cc(S(=O)(=O)N5CCCC5)ccc43)CC2)c1	-1	35*	22	114	2	2
N#C/C(=C/c1ccc(CNC(=O)C(=O)Nc2cc(Cl)cc(Cl)c2)o1)C(=O)NCc1cccnc1	-24	53*	12	113	12*	0
CC(C)(C)C(=O)c1cn(CC(=O)O)c2ccccc12	5	-4	-10	96	-2	.
O=C1CCCN1C(=O)CSc1nnnn1-c1ccccc1	3	-3	.	88	-2	.
CC(=O)c1nn(-c2cccc(Br)c2)cc1C(=O)c1ccc(Cl)cc1	-2	28*	31	108	-120	4
O=S(=O)(NCc1csc(-c2cccnc2)n1)c1cccs1	3	-2	.	86	-1	.
CCCOC(=O)c1ccc(-n2nnnc2SCC(=O)N2CCCCC2)cc1	1	-14	3	94	0	.
CCN1/C(=C/c2ccc3ccccc3[n+]2CC)C=Cc2ccccc21	-432	-207	26	109	-1	.
CCC(C)Nc1nc(-c2ccc3c(c2)NC(=O)CO3)cs1 (configuration not stated)	12	-5	-13	95	1	.
Cc1cc(C)cc(OCC(=O)N/N=C/c2ccco2)c1	2	0	-6	86	1	.
O=C1C2=C(NC(=S)NC2c2ccc(Cl)cc2)NC(c2ccc(Cl)cc2)N1c1ccc(Cl)cc1 (configuration not stated)	1	82*	-1	87	22*	0
CC(C)c1ccc(NC(=O)[C@H](NC(=O)[C@@H]2Cc3ccccc3CN2)c2ccccc2)cc1	9	57*	11	85	-9	5
Cc1cc(C)cc(NC(=O)Cn2nnc(C(=O)NCc3ccc(F)cc3)c2N)c1	-5	58*	26	141	34*	3
CCNC1CCC(Nc2ccnc3cc(Cl)ccc23)CC1 (configuration not stated)	.	20*	.	.	1	6
SMILES	UBC13 polyUb	dFosB act-1	NALP1 yeast inh	Yeast superoxide	GRIN3A LBD mod	dFosB act-2
S=C(c1cn(CCOc2cccc3ccccc23)c2ccccc12)N1CCCC1	11	27*	8	99	-5	1
Cc1ccc(OCC(=O)NNC(=O)Nc2ccc(Cl)cc2)c(Br)c1	2	23*	.	83	-2	1
O=C(COc1ccc(Cl)cc1)NCc1n[nH]c(=O)c2ccccc12	0	-2	.	109	6	.
CCOc1ccc(S(=O)(=O)/N=C(/Nc2ccc(C)c(S(=O)(=O)N3CCOCC3)c2)c2ccccc2)cc1	5	-10	.	88	-3	.
O=C(NNC(=S)Nc1cccc(C(F)(F)F)c1)c1ccccc1Cl	-20	-11	16	102	0	.
CCCCOc1ccc(C(=O)NNC(=S)NC(=O)CC)cc1	.	-4	-8	68	-2	.
Cc1ccc(C(=O)Nc2cc3ccccc3oc2=O)cc1	7	8	12	106	-4	.
O=c1ccc2cc(S(=O)(=O)Nc3ccc(Br)cc3)ccc2o1	-4	3	11	101	9	.
COc1cc2c(cc1OC)C(c1cc(OC)c(OC)c(OC)c1)C1(O)C(=O)OCC1(O)C2 (configuration not stated)	.	-3	.	.	1	.
CCOC(=O)N1CCN(C(=O)c2ccc(OC)c(OC)c2)CC1	-8	4	-22	103	2	.
Cc1cc2nc(-c3ccc(SCC(=O)Nc4nccs4)nc3)[nH]c2cc1C	.	58*	9	.	0	-2
O=C(COc1ccc([N+](=O)[O-])cc1)Nc1ccccc1C(=O)NC1CC1	8	26*	.	84	.	2
COc1ccc2nc(N(CCN(C)C)C(=O)c3ccc(C(=O)c4ccccc4)cc3)sc2c1	20	31*	14	90	-1	0
O=C1c2cccc3cccc(c23)C(=O)N1CCCN1CCN(c2ccc(F)cc2)CC1	16	46*	-7	105	-2	0
CN(CC(=O)Nc1ccc(F)c(F)c1F)C(=O)Cc1ccc2c(c1)OCCO2	-8	-1	18	86	2	.
COc1ccccc1CCC(=O)N1CCN(S(=O)(=O)c2cc(C(F)(F)F)ccc2Cl)CC1	-2	-10	.	106	1	.
CCCc1ccc(C(C)NC(=S)NCc2ccc(F)cc2)cc1 (configuration not stated)	-6	-9	18	112	9	.
COc1ccc(-c2cc(C(=O)Nc3nc4ccccc4s3)c3ccccc3n2)cc1OC	-5	65*	28	114	-7	?
Cc1cccc(NC(=O)Cc2nnc(NC(=O)Nc3ccccc3F)s2)c1	-13	40*	16	110	0	2
Cc1ccc(CN2CCC(=O)N2)cc1	3	-7	11	98	0	.
